# Hits are enriched below; roughly 1.7% of the tested compounds scored in any of these assays.
# PfHsp40 yeast – rescue of yeast from PfHsp40 toxicity, primary screen, S. cerevisiae, ATP luminescence. 340,000 tested, 0.68% active. AID 504582, 2011. growth rescue, % at 12.5 µM. S. cerevisiae expressing PfHsp40, growth rescue; in the data active = growth rescue above about 28%, passing the limit was not always enough; inconclusive = no clear call, values can overlap the other calls;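 note: yeast W303a lacking pdr1 and pdr3 grown in galactose medium; growth measured after three days at 30 °C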
# PrPC surface inh – inhibitors of human cell surface prion protein PrPC, primary screen, cell-based, TR-FRET | Major prion protein (Homo sapiens), P04156 | TR-FRET read-out | inhibition, % at 13.8 µM | 370,000 tested, 0.43% active | AID 720596, 2013; in the data active = inhibition above about 24%; note: 0% = median of the test wells and 100% = reference compound wells
# PrP UTR inh – inhibition of PrP 5' UTR reporter expression; inhibition, % (no concentration beside the values); 340,000 tested, 0.35% active; cell-based PrP 5' UTR mRNA reporter, plate reader; in the data active = inhibition above about 52%; note: 0 = median of the neutral control wells
# Y pestis TopoI – Yersinia pestis topoisomerase I inhibitors, primary screen, biochemical, cleavage product accumulation, plate reader, single point; DNA topoisomerase I (Yersinia pestis CO92); Y. pestis Topo-I cleavage product accumulation; activity, % at 10 µM; 360,000 tested, 0.064% active; in the data active = activity above about 50%, passing the limit was not always enough; inconclusive = no clear call, values can overlap the other calls
# BJeLR lethal – MLPCN primary cell-based screen for lethality selective to Ras in HRASV12 cells; BJeLR (HRASV12) viability, CellTiter-Glo ATP luminescence, 48 h; inhibition, % (test concentration not listed); AID 1554, 2009; 300,000 tested, 0.17% active; in the data active = inhibition above about 50%; inconclusive = no clear call, values can overlap the other calls
# SSB-PriA inh – inhibitors of Klebsiella pneumoniae PriA binding to SSB C-terminal tail, primary screen, biochemical, AlphaScreen. inhibition, % at 33 µM. 430,000 tested, 0.6% active. AlphaScreen SSBct-PriA binding, biotinylated peptide; in the data active = inhibition mostly above about 37%, no sharp cut-off; inactive = mostly below about 20%;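 note: plate controls were negative control peptide for no effect and reference peptide for full effect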
# PrPC confirm – confirmation of inhibitors of cell surface human prion protein, confirmation, cell-based, TR-FRET | inhibition, % at 13.8 µM | cell surface PrPC level | 1,500 tested, 65% active | shares compounds with PrPC surface inh | AID 743200, 2013; in the data active = inhibition above about 25%
# LD9 tox – cytotoxicity in LD9 cells, cytotoxicity control for cell surface PrPc inhibitor project, cell-based, luminescence, high throughput. shares compounds with PrPC surface inh. luminescence viability. inhibition, % at 13.8 µM. 1,500 tested, 29% active; in the data active = inhibition above about 9.5%
# The depositor's hits bear a star; ? = inconclusive; / = no result shown.
SMILES,PfHsp40 yeast,PrPC surface inh,PrP UTR inh,Y pestis TopoI,BJeLR lethal,SSB-PriA inh,PrPC confirm,LD9 tox
O=C(NCCN1CCOCC1)C(=O)NCc1ccsc1,/,/,/,/,/,-2,/,/
COCCCN1C(=O)C(=O)/C(=C(/O)c2ccc(OCC(C)C)cc2C)C1c1cccnc1 (stereo not given),2,26*,-26,-6,3,/,36*,-8
CN(C)CCNc1ccc(CO)c2sc3ccc(O)cc3c(=O)c12,-1,-13,1,-12,/,28,/,/
COc1cccc(-c2noc(-c3cc(-c4ccc(Cl)cc4)n[nH]3)n2)c1OC,/,/,/,/,/,5,/,/
Cc1cccc(NC(=O)CSc2ncnc3sc(C)c(C)c23)n1,1,27*,-4,31,-4,7,42*,-3
Cc1ccc(S(=O)(=O)c2cccc(S(=O)(=O)N3CCCC3)c2)cc1S(=O)(=O)N1CCCC1,0,34*,3,48,-2,-2,30*,9
Cc1cc(OCc2ccccc2)ccc1/C(O)=C1/C(=O)C(=O)N(Cc2cccnc2)C1c1ccncc1 (stereo not given),-1,34*,-7,0,-6,/,54*,-3
CC(C)COC(=O)c1cccc2c1-c1ccccc1/C2=N\O,?,-1,-9,40,7,/,/,/
Cc1cccc(C)c1-n1c(SCC(=O)N2CC(=O)Nc3ccccc32)nc2ccccc2c1=O,2,27*,-15,22,2,-2,18,1
COC(=O)c1cc(Nc2ccc(Br)cc2)c2cccc(C)c2n1,/,/,/,/,/,-42,/,/
CCOc1ccc(Cn2cc(F)c(=O)[nH]c2=O)cc1,1,7,-5,-8,2,-11,/,/
COC(=O)Cn1c(-c2ccc(C)cc2)cnc1SCC#N,/,/,/,/,/,-7,/,/
COc1ccc(Cl)cc1S(=O)(=O)N1CCc2c(cnc3cc(C)nn23)C1,/,/,/,/,/,-6,/,/
CN(C)S(=O)(=O)c1ccc(N2CCCC2)c(C(=O)Nc2ccccc2)c1,0,42*,-23,-13,-3,-4,41*,-10
CCOC(=O)CSc1nc(C(C)C)nc2ccccc12,-1,110*,-15,17,-22,-4,123*,-1
COc1cc(/C=C\C(=O)NCc2ccc3c(c2)cc(C)n3C)cc(OC)c1OC,0,68*,-33,16,-2,16,8,-6
Cn1nc(-c2ccc(F)cc2)cc1C(=O)NCCC1CCCCN1S(=O)(=O)c1cccs1 (stereo not given),/,/,/,/,/,4,/,/
CCOc1ccc(CC(=O)NCc2ccc3c(c2)cc(C)n3C)cc1,2,55*,-21,27,-4,6,-2,-9
O=C(Nc1ccncc1)c1cccc(S(=O)(=O)N2CCc3ccccc32)c1,0,25*,-3,-1,25,3,25*,13*
O=C(O)CSc1ncnc2scc(-c3ccccc3)c12,0,48*,-28,0,7,-2,72*,-8
Cc1cccc(NC(=O)CSc2ccc(-c3cccnc3)nn2)c1C,/,/,/,/,/,0,/,/
CCOC(=O)NC(=O)CSc1cc(C)c2cc(C)cc(C)c2n1,-1,42*,-25,4,-9,3,58*,-2
Cc1cc(NC(=O)c2sc(Nc3ccc(F)cc3)nc2N)no1,2,26*,-18,-15,-6,10,26*,13*
CCOC(=O)C(CC)Sc1cc(C)nc2ccc(OC)cc12 (stereo not given),0,32*,7,15,-1,-7,60*,-9
O=C(Nc1cccnc1)c1c[nH]c(=O)n(Cc2cccs2)c1=O,/,/,/,/,/,-13,/,/
SMILES,PfHsp40 yeast,PrPC surface inh,PrP UTR inh,Y pestis TopoI,BJeLR lethal,SSB-PriA inh,PrPC confirm,LD9 tox
Cc1[nH]n(-c2ccccc2)c(=O)c1/C=N/NC(=O)c1cccc(F)c1,2,52*,9,-5,23,/,54*,23*
Cc1cccc(C)c1NC(=O)CSc1nc(COc2ccccc2)nc2ccccc12,0,2,-23,5,-5,-5,/,/
Cc1sc2ncc(C(=O)Nc3nc(-c4ccccn4)cs3)c(=O)n2c1C,/,/,/,/,/,35,/,/
COc1ccccc1C(NC(C)=O)c1cc(Cl)c2cccnc2c1O (stereo not given),-1,0,/,4,34,-11,/,/
CCCCCCCCN1C(=O)[C@@H](CC(=O)N2CCOCC2)C[C@@]2(C(=O)OC)C1=C[C@H](C(C)C)O[C@@H]2C1CC1,/,22,/,/,/,/,/,/
COc1cccc2sc(Nc3nc(-c4ccncc4)cs3)nc12,0,28*,2,-7,27,1,18,27*
CCN1C(=O)c2cc(NC(=O)Cc3ccc(OC)c(OC)c3)ccc2Oc2ccccc21,/,/,/,/,/,19,/,/
O=C1C2C3C=CC(CC3)C2C(=O)N1c1ccccc1 (stereo not given),-2,-4,-16,7,8,5,/,/
COC(=O)c1ccc(NC(=O)C(=O)NCCN2CCN(c3ccccc3F)CC2)cc1,/,/,/,/,/,-4,/,/
O=C(O)CSc1ncnc2scc(-c3ccc(Br)cc3)c12,1,27*,4,-4,2,-4,24,-3
O=C(Nc1ccc(OC(F)F)cc1)Nc1cccc(C(F)(F)F)c1,0,35*,-15,-8,6,-16,23,22*
O=S(=O)(Cc1cc(F)ccc1F)Nc1ccccc1-c1cn2ccsc2n1,/,/,/,/,/,-14,/,/
CO[C@H]([C@H](C)/C=C/N(C)C=O)[C@@H](C)C(=O)CC[C@H](C)[C@H](O)[C@H](C)[C@H]1OC(=O)/C=C/C(C)=C/C[C@H](O)C[C@@H]2C=CC[C@@H](C[C@H](OC)[C@@H](C)[C@@H](OC)C[C@@H](OC)[C@@H]1C)O2,/,48*,/,/,/,/,39*,26*
O=C(Nc1nc(-c2ccccc2)cs1)c1ccccc1NS(=O)(=O)c1ccc(F)cc1,7,35*,-6,-5,31,-13,30*,32*
Cn1c(SCc2ccc(Cl)cc2)nnc1-c1ccc2nonc2c1,-1,70*,-15,2,13,-6,-24,0
Fc1cccc(Cc2c(-c3ccco3)nc3ccc(Br)cn23)c1,/,51*,/,/,/,/,70*,0
CN(C)CCCN(C(=O)COc1ccccc1)c1nc2cc3c(cc2s1)OCCO3,3,5,-25,-14,-10,5,/,/
O=C(Nc1nc(CN2CCc3ccccc3C2)cs1)c1ccc(N2C(=O)CCC2=O)cc1,/,/,/,/,/,-18,/,/
CC(C)(C)c1nc(SCC(=O)NNC(=O)c2ccccc2)c2ccccc2n1,-1,45*,-1,9,-6,-7,67*,-11
